# Screening data deposited in PubChem BioAssay by several laboratories.
# 697 NFkB inh: lowers PMA/ionomycin-induced NF-kB signal in 697 B cells | inhibition, % at 4 µM | 697 B-cell NF-kB luciferase reporter, 16 h | AID 435022 | 330,000 compounds, 0.33% hits; in the data active = inhibition above about 35%
# Calb FLC: affects C. albicans growth with fluconazole | 300,000 compounds, 0.57% hits | growth inhibition, % (test concentration not listed) | AID 1979 | C. albicans CaCi-2 (fluconazole-resistant clinical isolate) + fluconazole, Alamar Blue growth, 48 h;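 active = growth inhibition above about 58% in most replicates, limit read from the data, passing the limit was not always enough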;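 note: all wells also contain fluconazole at 8 µg/ml as a sub-toxic cotreatment; 0% = median of DMSO wells and 100% = median of geldanamycin control wells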
# Beta apoptosis: blocks beta cell apoptosis | INS-1E cytokine-induced death, ATP luminescence, 48 h; percent of positive-control rescue, neutral wells zero | protection from apoptosis, % (concentration not given with the values) | 300,000 compounds, 0.8% hits;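 active = Every replicate reaches about 75%, or at least half do and their mean reaches it too, limit read from the data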;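 note: 0% = cytokine-treated negative control wells and 100% = positive control rescue; higher means more ATP so stronger rescue from cytokine killing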
# Shn3 inh set2: inhibitors of Schnurri-3 3'UTR reporter in osteoblasts | Clone20 osteoblast Shn3 3'UTR firefly luciferase, 24 h | inhibition, % at 12.5 µM | 360,000 compounds, 0.52% hits;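 active = mean inhibition of at least 75% with every replicate also reaching 75%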;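 note: 0% = median of neutral control wells and 100% = pilot-screen positive control compound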
# Jurkat NFkB inh: lowers PMA/ionomycin-induced NF-kB signal in Jurkat cells; PMA/ionomycin-induced NF-kB luciferase reporter, luminescence; AID 435003; 330,000 compounds, 0.53% hits; inhibition, % at 4 µM; in the data active = inhibition above about 50%
# Numbers without * were called inactive; u = inconclusive; x = not tested or not shown. This is a sample that favours compounds with a hit; in the whole collection about 2% have one here.
SMILES,697 NFkB inh,Calb FLC,Beta apoptosis,Shn3 inh set2,Jurkat NFkB inh
O=C(OCN1C(=O)c2ccccc2C1=O)c1cc(S(=O)(=O)N2CCOCC2)ccc1F,-27,x,x,-7,15
CCSc1nsc(NC(=O)Nc2cccc(F)c2)n1,-48,-7,x,43,1
Cc1nn(-c2ccccc2)c(C)c1C(=O)OC/C(O)=C(\C#N)c1nc2ccccc2[nH]1,0,82*,3,-8,-2
COc1ccc(NC(=S)NCc2ccc(F)cc2)cc1,5,-11,-1,-3,0
FC(F)Sc1ccc(-n2cc(-c3ccc(Cl)cc3)[n+]3c2CCC3)cc1,-26,-23,12,-20,5
Cc1cc2oc(=O)cc(-c3ccccc3)c2c(C)c1-c1ccc(C#N)cc1,15,x,x,-4,x
O=C1C2C(C(=O)N1/N=C/c1ccc([N+](=O)[O-])o1)C1C=CC2C12CC2 (configuration not stated),-36,u,-5,-99,18
CCn1cc(C(=O)O)c(=O)c2cc(F)c(N/N=C/c3ccccc3[N+](=O)[O-])cc21,-46,-19,97*,43,-5
c1ccc(-c2nnsc2-c2ccccc2)cc1,0,8,x,10,9
COc1cc(Cl)c(NC2=CC(=O)C(=O)c3ccccc32)c(OC)c1,-35,x,105*,19,32
Cc1c(Nc2cc(N3CCOCC3)c3nonc3c2[N+](=O)[O-])c(=O)n(-c2ccccc2)n1C,x,-14,x,x,x
Cc1cccc(C)c1-c1ccc(CN2C(CC(C)C)C(=O)N(Cc3cn(CCO)nn3)CCS2(=O)=O)cc1 (configuration not stated),x,x,x,11,x
C=CCn1c(N)nc2ccccc21,-5,82*,-3,4,-1
CCCOC(=O)c1ccc(OCC(O)Cn2c(C)nc3ccccc32)cc1 (configuration not stated),-47,-4,x,89*,16
Cc1cccc(N(CC(=O)NC(C)C)C(=O)CCC(=O)Nc2nccs2)c1,-16,-14,-6,-11,3
CN(C)S(=O)(=O)c1cccc(CSCc2cccc(S(=O)(=O)N(C)C)c2)c1,-23,-8,108*,77,45
COc1ccc(-c2ccc([C@H]3[C@@H]4C=CCC[C@@]4(C)C(=O)N3Cc3ccccc3)c(F)c2)cc1,15,-13,85*,22,7
O=C(N/N=C/c1ccccc1)c1c(O)c2ccccc2[nH]c1=O,-106,-4,124*,-19,-49
O=C(NCc1cccnc1)/C(=C\c1ccc(-c2ccc(Br)cc2)o1)S(=O)(=O)c1ccccc1,15,3,107*,96*,20
O=C(COC(=O)C1CC1)Nc1ccc(OC(F)F)cc1,22,-7,2,-33,7
O=C(N/N=C/c1cc([N+](=O)[O-])ccc1O)c1cc(-c2ccccc2)nc2ccccc12,-106,-14,117*,88*,-5
CCOC(=O)c1cnc(SC)nc1Nc1cccc2ccccc12,-34,2,x,4,-6
Cc1cc(N)ncc1[N+](=O)[O-],x,x,x,-8,x
O=C(COC(=O)c1ccc(F)cc1Cl)NC1CC1,x,x,x,-3,x
N#CC(c1ccccc1)c1ccc2c(C(F)(F)F)cc(C(F)(F)F)nc2n1 (configuration not stated),-3,-4,93*,78,7
SMILES,697 NFkB inh,Calb FLC,Beta apoptosis,Shn3 inh set2,Jurkat NFkB inh
Cc1ccc(O)c(N=Cc2cc(Cc3ccccc3)cc([N+](=O)[O-])c2O)c1,-23,98*,x,12,-2
Cc1ccc(S(=O)(=O)N(Cc2ccccc2)c2ccccc2C(=O)N2CCCCC2)cc1,7,7,10,9,10
Brc1cccc(CSc2nnc(-c3ccncc3)o2)c1,-9,81*,-7,16,3
Cc1ccc(-c2cc(C(=O)NCc3cccnc3)no2)cc1,-54,4,1,-26,-34
NC(N)=NC(N)=Nc1ccc2ccccc2c1,-6,-4,-7,10,11
Cc1ccc(S(=O)(=O)Nc2ccc(NC(=O)Nc3cccc(C(F)(F)F)c3)cc2)cc1,-12,-20,96*,75,4
CN(CC(=O)Nc1ccc(F)c(F)c1F)C(=O)CN1C(=O)C2CCCCC2C1=O (configuration not stated),9,-7,-5,19,-13
CCN(CC)S(=O)(=O)c1cccc(C(=O)Oc2cccc(NC(=O)c3cccs3)c2)c1,21,-5,-8,-8,1
